A selection: hits, their analogues and other compounds. The true share with any hit is near 19%.
KB-3-1 cytotox – KB-3-1 parental cell cytotoxicity. KB-3-1 viability, CellTiter-Glo ATP luminescence, 72 h. Potency, µM (highest dose often 46.1 µM), actives largely listed as cytotoxic. 400,000 compounds, 1.4% hits; also: nearly all actives have a fitted effect of over 60% in size
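Screening of KB-3-1 cells (DMEM, 10% FBS, phenol-red free) ran from lowest to highest compound concentration; after 72 h at 37 °C viability was read luminescently and curves fitted.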
DT40 TDP1 no CPT – qHTS for Inhibitors of human tyrosyl-DNA phosphodiesterase 1 (TDP1): qHTS in cells in absence of CPT; DT40 Tdp1-/- hTDP1 cells, no CPT, ATP luminescence, 48 h; Potency, µM (titrated, usually from 46.2 µM), most hits filed as inhibitors; 420,000 compounds, 15% hits; AID 686978, 2013; also: nearly all actives have a fitted effect of over 55% in size
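Seeded 400 DT40-hTDP1 cells/well (vehicle DMSO, no 20 nM CPT); pinned compounds; ≥48 hr at 37 °C; CellTiter-Glo luminescence as viability measure.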
HT1080 IDH1KD tx – HT-1080 IDH1 knockdown cell toxicity (counter line) | HT-1080 IDH1 knockdown viability, ATP luminescence, 48 h | AID 686971 | 360,000 compounds, 2% hits | Potency, µM (series often up to 46.1 µM), hits mostly cytotoxic
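After a 2 h attachment period, IDH1KD HT-1080 cells took pin-transferred compound for 48 h at 37 °C; ATP-based luminescence after 10 min room-temperature reagent incubation reported viability.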
TDP1 cell CPT – growth inhibition of DT40 Tdp1-/-;hTDP1 cells with camptothecin (screen for TDP1 inhibitors); chicken DT40 Tdp1-/-;hTDP1 cells + 20 nM CPT, ATP luminescence, 48 h; Potency, µM (titrated, usually from 46.2 µM), usual class: inhibitors; 420,000 compounds, 12% hits; AID 686979; also: nearly all actives have a fitted effect of over 55% in size
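Chicken DT40 Tdp1-/- cells complemented with human TDP1, 400 cells/well, exposed to compounds plus 20 nM camptothecin for at least 48 h at 37 C; viability read as ATP content by CellTiter-Glo luminescence.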
HT1080-NT tox – kills 2HG-producing HT-1080-NT fibrosarcoma cells; HT-1080-NT fibrosarcoma viability, CellTiter-Glo ATP luminescence, 48 h; Potency, µM (top dose mostly 46.1 µM), actives largely listed as cytotoxic; 360,000 compounds, 1.6% hits; AID 686970;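 also: NT is the 2HG producing partner of a matched IDH1 knockdown line; nearly all actives have a fitted effect of over 55% in size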
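Luminescent CellTiter-Glo readout after 48 hours of compound exposure at 37 degrees C defined viability of HT-1080-NT cells. Activity was normalized to DMSO wells and cell-free media wells; concentration-response curves were fitted and assigned curve classes.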
KB-V1 cytotox – KB-V1 MDR subline cytotoxicity; KB-V1 MDR cells viability, CellTiter-Glo, 72 h; Potency, µM (doses to about 46.1 µM), most hits filed as cytotoxic; 400,000 compounds, 3.4% hits; AID 1347076; also: nearly all actives have a fitted effect of over 60% in size
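KB-V1 cells (P-gp-expressing MDR subline of KB-3-1) in phenol-red-free DMEM with 10% FBS were exposed to library compounds over a concentration series for 72 h at 37 degrees C. Viability read by CellTiter-Glo luminescence; concentration-effect curves fitted after normalization.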
A number is an active result; – = inactive; ? = inconclusive; · = no result shown. Calls follow the shape of the dose curve; as a rule, active = well fitted curve in the direction sought with a large enough effect; inconclusive = small, poorly fitted or top-dose-only effect, or another doubt; inactive = no such curve, though single readings can be large; an effect the other way counts as inactive or inconclusive.

SMILES | KB-3-1 cytotox | DT40 TDP1 no CPT | HT1080 IDH1KD tx | TDP1 cell CPT | HT1080-NT tox | KB-V1 cytotox
CC(=O)/C(C#N)=C1\NC(=O)C(Cc2ccc(C)c(C)c2)S1 (centres undefined) | 15µM | 0.073µM | ? | 0.58µM | – | 5.8µM
CC(C)C(C(=O)NC1CCCC1)N1CCC(O)(c2ccc(Cl)cc2)CC1 (centres undefined) | – | ? | – | ? | – | ?
CNC(=O)c1cc2n(n1)CCCN(Cc1ccc(F)cc1)C2=O | – | ? | · | ? | · | –
Cc1ccc(NC(=S)NCCC2=CCCCC2)cc1 | – | 23µM | – | ? | – | ?
COc1ccccc1CCNC(=O)C(=O)NCCC1CCCCN1S(=O)(=O)c1ccccc1 (centres undefined) | – | 16µM | – | ? | – | –
Cc1noc(C)c1C(=O)N1CCC2(CCN(C(=O)Nc3ccccc3)CC2)CC1 | · | – | · | – | · | ·
CCc1cc(=O)oc2cc(C)cc(OCC(=O)NCCN3CCOCC3)c12 | – | – | – | – | – | –
CC(C)Oc1ccc(S(=O)(=O)N2CCOCC2)cc1NC(=O)CN1C(=O)NC2(CCCC2)C1=O | – | – | – | – | – | –
COc1ccc(C2C3C=CCC(c4cccc(-c5ccc(C)cc5)c4)C3C(=O)N2Cc2ccccc2)cc1Cl (centres undefined) | – | 13µM | – | 23µM | – | –
O=C(N/N=C/c1ccc[nH]1)c1ccccc1O | ? | – | – | – | – | 5.17µM
Cc1c(C#N)c2n(c1C)CCCC(=O)N2 | – | – | – | – | – | –
COc1ccc(NC(=O)c2ccc(NC(=O)CN3CCC(C(N)=O)CC3)cc2)cc1 | – | – | – | – | – | ?
O=C(OCc1ccccc1)N1CCC2CC1c1ccc(N3CCOCC3)cc12 (centres undefined) | – | ? | – | ? | – | –
Cc1cccc(NC(=S)NC2CC3CCCC(C2)N3CC(C)C)c1C (centres undefined) | – | – | – | – | – | 21µM
CCCCNC(=S)N/N=C/c1sccc1C | – | 1.5µM | – | 0.92µM | – | –

Assay outcomes deposited in PubChem by National Center for Advancing Translational Sciences (NCATS).
